# Reference: ChEMBL document CHEMBL2218924, “A broad activity screen in support of a chemogenomic map for kinase signalling research and drug discovery” (Biochem J, 2013)
# How the values were obtained:
# [1] = molecular target: Tyrosine-protein kinase SYK (Homo sapiens) (UniProt P43405); settings: at 10 µM
# [2] = molecular target: T1, Mitogen-activated protein kinase kinase kinase 7 (Homo sapiens) (UniProt O43318); settings: at 1 µM
# T1 sequence (whole entry): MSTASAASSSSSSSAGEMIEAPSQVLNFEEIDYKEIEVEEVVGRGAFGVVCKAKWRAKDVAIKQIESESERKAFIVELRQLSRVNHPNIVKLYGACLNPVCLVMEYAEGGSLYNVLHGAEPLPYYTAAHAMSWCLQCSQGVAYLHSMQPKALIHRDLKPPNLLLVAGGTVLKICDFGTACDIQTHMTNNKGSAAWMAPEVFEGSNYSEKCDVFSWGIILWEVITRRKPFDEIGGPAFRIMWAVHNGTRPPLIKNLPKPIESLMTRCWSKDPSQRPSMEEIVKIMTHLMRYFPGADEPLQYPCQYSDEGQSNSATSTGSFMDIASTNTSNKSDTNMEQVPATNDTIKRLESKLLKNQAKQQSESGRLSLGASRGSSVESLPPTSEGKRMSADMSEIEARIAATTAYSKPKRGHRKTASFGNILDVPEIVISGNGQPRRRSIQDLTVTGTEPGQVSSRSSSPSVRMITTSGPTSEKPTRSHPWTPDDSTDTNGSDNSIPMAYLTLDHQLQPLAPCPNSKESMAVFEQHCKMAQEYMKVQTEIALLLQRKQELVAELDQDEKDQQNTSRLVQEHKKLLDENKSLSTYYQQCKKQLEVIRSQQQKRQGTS
# [3] = molecular target: T1, Mitogen-activated protein kinase kinase kinase 7 (Homo sapiens); settings: at 10 µM
# [4] = molecular target: T2, Serine/threonine-protein kinase TAO1 (Homo sapiens) (UniProt Q7L7X3); settings: at 1 µM
# T2 sequence (whole entry): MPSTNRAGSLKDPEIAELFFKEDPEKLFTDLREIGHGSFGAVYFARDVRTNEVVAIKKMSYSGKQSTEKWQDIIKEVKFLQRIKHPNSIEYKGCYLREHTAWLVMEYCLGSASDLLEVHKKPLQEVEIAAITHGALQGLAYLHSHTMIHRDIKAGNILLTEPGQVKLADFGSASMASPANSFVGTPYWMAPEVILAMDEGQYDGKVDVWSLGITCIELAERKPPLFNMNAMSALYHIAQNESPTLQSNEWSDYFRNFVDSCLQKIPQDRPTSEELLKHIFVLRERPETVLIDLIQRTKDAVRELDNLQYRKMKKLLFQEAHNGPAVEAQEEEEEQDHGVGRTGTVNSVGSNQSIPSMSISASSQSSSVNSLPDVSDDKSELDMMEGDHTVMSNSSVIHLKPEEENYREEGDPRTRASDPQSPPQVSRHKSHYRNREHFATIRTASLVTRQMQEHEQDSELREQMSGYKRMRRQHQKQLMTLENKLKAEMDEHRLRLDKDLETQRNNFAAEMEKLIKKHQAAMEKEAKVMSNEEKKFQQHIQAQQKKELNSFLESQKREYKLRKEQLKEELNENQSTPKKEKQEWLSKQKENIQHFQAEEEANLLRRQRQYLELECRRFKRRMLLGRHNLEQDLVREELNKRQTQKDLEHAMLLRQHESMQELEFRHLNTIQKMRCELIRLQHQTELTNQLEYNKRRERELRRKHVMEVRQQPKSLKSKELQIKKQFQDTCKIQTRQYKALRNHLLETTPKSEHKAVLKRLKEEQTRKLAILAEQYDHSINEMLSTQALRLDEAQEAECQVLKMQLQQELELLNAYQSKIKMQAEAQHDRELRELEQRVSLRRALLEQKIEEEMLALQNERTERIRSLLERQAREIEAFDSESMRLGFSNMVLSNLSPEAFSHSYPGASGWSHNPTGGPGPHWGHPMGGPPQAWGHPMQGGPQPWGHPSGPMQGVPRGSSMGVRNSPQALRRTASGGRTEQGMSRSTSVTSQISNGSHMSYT
# [5] = molecular target: T2, Serine/threonine-protein kinase TAO1 (Homo sapiens); settings: at 10 µM
# [6] = molecular target: T3, Serine/threonine-protein kinase TAO2 (Homo sapiens) (UniProt Q9UL54); settings: at 1 µM
# T3 sequence (whole entry): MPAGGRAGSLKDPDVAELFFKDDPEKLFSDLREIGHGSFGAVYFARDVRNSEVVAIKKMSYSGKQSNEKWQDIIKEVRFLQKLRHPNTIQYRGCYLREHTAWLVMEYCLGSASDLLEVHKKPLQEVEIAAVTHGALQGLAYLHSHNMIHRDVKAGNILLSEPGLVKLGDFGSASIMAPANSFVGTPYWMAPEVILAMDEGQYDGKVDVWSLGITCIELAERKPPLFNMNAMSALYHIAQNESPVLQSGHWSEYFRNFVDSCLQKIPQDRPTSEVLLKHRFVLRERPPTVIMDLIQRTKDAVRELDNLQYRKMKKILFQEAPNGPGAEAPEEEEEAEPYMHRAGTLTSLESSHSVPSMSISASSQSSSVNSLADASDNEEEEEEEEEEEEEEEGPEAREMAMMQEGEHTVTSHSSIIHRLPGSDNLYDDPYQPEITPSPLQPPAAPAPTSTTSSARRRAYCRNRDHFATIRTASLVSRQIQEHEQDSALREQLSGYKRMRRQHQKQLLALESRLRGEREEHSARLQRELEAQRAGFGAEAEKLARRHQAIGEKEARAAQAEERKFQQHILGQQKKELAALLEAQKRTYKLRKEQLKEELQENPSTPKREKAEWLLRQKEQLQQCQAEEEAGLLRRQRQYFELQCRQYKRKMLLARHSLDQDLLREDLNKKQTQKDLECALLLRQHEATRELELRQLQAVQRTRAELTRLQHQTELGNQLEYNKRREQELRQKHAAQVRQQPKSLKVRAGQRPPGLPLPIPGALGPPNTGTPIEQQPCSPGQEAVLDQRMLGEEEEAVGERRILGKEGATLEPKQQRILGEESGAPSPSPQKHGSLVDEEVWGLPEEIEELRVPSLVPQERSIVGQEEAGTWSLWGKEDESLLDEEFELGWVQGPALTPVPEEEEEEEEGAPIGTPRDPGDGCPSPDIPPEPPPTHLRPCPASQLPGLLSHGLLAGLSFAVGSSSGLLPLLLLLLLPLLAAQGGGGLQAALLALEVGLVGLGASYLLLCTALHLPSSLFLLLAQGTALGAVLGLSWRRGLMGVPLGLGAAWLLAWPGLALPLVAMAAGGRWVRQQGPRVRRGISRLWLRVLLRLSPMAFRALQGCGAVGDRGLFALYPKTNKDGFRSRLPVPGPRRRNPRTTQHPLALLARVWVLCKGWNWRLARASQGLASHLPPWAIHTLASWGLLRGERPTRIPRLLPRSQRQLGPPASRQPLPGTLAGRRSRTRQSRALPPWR
# [7] = molecular target: T3, Serine/threonine-protein kinase TAO2 (Homo sapiens); settings: at 10 µM
# [8] = molecular target: T4, Serine/threonine-protein kinase TAO3 (Homo sapiens) (UniProt Q9H2K8); settings: at 1 µM
# T4 sequence (whole entry): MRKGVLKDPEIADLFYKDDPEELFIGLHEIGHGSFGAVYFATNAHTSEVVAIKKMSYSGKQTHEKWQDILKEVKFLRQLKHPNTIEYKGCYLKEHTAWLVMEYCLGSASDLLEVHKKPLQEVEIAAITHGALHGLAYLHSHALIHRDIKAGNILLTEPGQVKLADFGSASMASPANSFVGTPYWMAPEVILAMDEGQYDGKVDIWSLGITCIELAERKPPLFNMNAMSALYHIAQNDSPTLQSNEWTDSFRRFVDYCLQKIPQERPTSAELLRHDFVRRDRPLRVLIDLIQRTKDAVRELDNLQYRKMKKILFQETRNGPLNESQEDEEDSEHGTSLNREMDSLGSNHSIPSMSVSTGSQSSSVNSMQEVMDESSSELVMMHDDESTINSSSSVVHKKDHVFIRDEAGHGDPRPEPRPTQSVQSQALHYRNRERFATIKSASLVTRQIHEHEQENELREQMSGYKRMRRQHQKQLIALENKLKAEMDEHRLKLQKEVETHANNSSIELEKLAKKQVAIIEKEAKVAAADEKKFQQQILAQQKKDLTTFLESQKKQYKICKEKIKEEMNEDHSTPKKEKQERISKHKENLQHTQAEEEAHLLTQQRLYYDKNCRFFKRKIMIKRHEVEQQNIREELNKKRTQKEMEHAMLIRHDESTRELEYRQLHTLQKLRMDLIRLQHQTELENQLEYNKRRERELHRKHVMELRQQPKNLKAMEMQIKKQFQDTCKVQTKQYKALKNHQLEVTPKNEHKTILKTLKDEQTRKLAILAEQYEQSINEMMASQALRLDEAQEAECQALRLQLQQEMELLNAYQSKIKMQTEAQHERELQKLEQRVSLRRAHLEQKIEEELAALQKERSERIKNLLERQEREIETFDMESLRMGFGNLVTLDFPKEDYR
# [9] = molecular target: T4, Serine/threonine-protein kinase TAO3 (Homo sapiens); settings: at 10 µM
# [10] = molecular target: T5, Serine/threonine-protein kinase TBK1 (Homo sapiens) (UniProt Q9UHD2); settings: at 1 µM
# T5 sequence (whole entry): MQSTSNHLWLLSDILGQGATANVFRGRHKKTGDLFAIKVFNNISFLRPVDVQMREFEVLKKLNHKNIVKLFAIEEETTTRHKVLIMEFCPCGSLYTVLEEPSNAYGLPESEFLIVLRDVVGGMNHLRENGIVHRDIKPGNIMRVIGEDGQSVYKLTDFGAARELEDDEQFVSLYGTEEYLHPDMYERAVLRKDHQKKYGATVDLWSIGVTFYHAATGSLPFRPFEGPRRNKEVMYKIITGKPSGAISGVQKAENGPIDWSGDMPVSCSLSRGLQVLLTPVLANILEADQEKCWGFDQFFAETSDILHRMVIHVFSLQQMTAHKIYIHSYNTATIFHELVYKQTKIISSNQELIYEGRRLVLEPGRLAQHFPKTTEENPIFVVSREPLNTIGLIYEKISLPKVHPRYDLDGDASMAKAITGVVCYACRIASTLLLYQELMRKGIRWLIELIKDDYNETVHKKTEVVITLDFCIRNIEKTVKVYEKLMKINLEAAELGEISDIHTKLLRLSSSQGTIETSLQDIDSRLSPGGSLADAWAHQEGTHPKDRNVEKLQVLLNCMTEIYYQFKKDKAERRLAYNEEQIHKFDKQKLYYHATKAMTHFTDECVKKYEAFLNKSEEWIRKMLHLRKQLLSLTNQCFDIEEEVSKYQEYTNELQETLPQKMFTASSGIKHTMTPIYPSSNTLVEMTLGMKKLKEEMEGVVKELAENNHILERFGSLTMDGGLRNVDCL
compound,measurement,setting,value
O=C(Nc1cccc(Nc2nccc(Nc3cccc(C(F)(F)F)c3)n2)c1)C1CC1,residual activity,[1],75%
same,residual activity,[2],105%
same,residual activity,[3],99%
same,residual activity,[4],95%
same,residual activity,[5],56%
same,residual activity,[6],92%
same,residual activity,[7],29%
same,residual activity,[8],104%
same,residual activity,[9],67%
same,residual activity,[10],78%
